From PubChem BioAssay AID1159580 (chemical genetic matrix, 2015)
In all, about 5,500 compounds went through this assay and about 2,000 (36%) were called active. Another 18% or so got no clear call; they are omitted. Rule as the data show it: active = normalized growth mostly below about 0.91 (no sharp cut-off); inconclusive = no clear call, values can overlap the other calls; inactive = mostly above about 0.92. This is one part of the list.

Assay: chemical genetic growth profiling, strain panel (AID 1159580);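 also: tested at 20 µM; growth read once vehicle control cultures reached saturation at 30 °C; 1 = growth at the plate median or of vehicle wells; lower values mean less growth of the strain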
Settings: growth OD

Measured: normalized growth

CCCCN1CCCCC1C(=O)Nc1c(C)cccc1C (configuration not stated)
inactive: S. cerevisiae deletion strains, locus YJR075W, strain HOC1, hits give low values 1 | S. cerevisiae deletion strains, locus YKL009W, strain mrt4, hits give low values 1.01 | S. cerevisiae deletion strains, locus YKL068W, hits give low values 0.991 | S. cerevisiae deletion strains, locus YKL085W, strain MDH1 (second series), hits give low values 1 | S. cerevisiae deletion strains, locus YKL085W, strain MDH1, hits give low values 1 | S. cerevisiae deletion strains, locus YKL160W, strain elf1, hits give low values 0.992 | S. cerevisiae deletion strains, locus YKL190W, strain CNB1, hits give low values 1.01 | S. cerevisiae deletion strains, locus YKR001C, strain vps1, hits give low values 1.01 | S. cerevisiae deletion strains, locus YKR026C, strain gcn3, hits give low values 0.997 | S. cerevisiae deletion strains, locus YKR091W, strain srl3, hits give low values 0.982 | S. cerevisiae deletion strains, locus YLL001W, strain dnm1, hits give low values 0.991 | S. cerevisiae deletion strains, locus YLL026W, hits give low values 0.998 | S. cerevisiae deletion strains, locus YLL041C, strain sdh2, hits give low values 0.991 | S. cerevisiae deletion strains, locus YLR027C, strain aat2, hits give low values 0.991 | S. cerevisiae deletion strains, locus YLR039C, strain RIC1, hits give low values 1.01 | S. cerevisiae deletion strains, locus YLR058C, strain SHM2, hits give low values 1.01 | S. cerevisiae deletion strains, locus YLR102C, strain apc9, hits give low values 0.994 | S. cerevisiae deletion strains, locus YLR113W, strain HOG1, hits give low values 0.991 | S. cerevisiae deletion strains, locus YLR221C, strain rsa3, hits give low values 0.996 | S. cerevisiae deletion strains, locus YLR258W, strain gsy2, hits give low values 0.992 | S. cerevisiae deletion strains, locus YLR262C, strain YPT6 (second series), hits give low values 0.998 | S. cerevisiae deletion strains, locus YLR262C, strain YPT6, hits give low values 1.06 | S. cerevisiae deletion strains, locus YLR268W, strain sec22, hits give low values 0.943 | S. cerevisiae deletion strains, locus YLR320W, strain mms22, hits give low values 1.01 | S. cerevisiae deletion strains, locus YLR330W, strain CHS5, hits give low values 1.01 | S. cerevisiae deletion strains, locus YLR342W, strain FKS1 (second series), hits give low values 1.03 | S. cerevisiae deletion strains, locus YLR342W, strain FKS1, hits give low values 0.973 | S. cerevisiae deletion strains, locus YLR357W, strain rsc2, hits give low values 0.982 | S. cerevisiae deletion strains, locus YLR370C, strain arc18, hits give low values 0.998 | S. cerevisiae deletion strains, locus YLR371W, strain rom2, hits give low values 0.99 | S. cerevisiae deletion strains, locus YLR384C, strain iki3, hits give low values 0.997 | S. cerevisiae deletion strains, locus YLR418C, strain cdc73, hits give low values 0.993 | S. cerevisiae deletion strains, locus YML016C, strain PPZ1, hits give low values 1.02 | S. cerevisiae deletion strains, locus YML032C, strain rad52, hits give low values 0.982 | S. cerevisiae deletion strains, locus YML120C, strain ndi1, hits give low values 0.973 | S. cerevisiae deletion strains, locus YML124C, strain tub3, hits give low values 0.993 | S. cerevisiae deletion strains, locus YMR058W, strain fet3, hits give low values 0.979 | S. cerevisiae deletion strains, locus YMR078C, strain ctf18, hits give low values 0.99 | S. cerevisiae deletion strains, locus YMR125W, strain sto1, hits give low values 0.982 | S. cerevisiae deletion strains, locus YMR129W, hits give low values 0.992 | S. cerevisiae deletion strains, locus YMR205C, strain PFK2, hits give low values 1.01 | S. cerevisiae deletion strains, locus YMR223W, strain ubp8, hits give low values 1.01 | S. cerevisiae deletion strains, locus YMR231W, strain pep5, hits give low values 0.996 | S. cerevisiae deletion strains, locus YMR263W, strain SAP30, hits give low values 1.01 | S. cerevisiae deletion strains, locus YMR307W, strain GAS1, hits give low values 1.05 | S. cerevisiae deletion strains, locus YNL067W, strain RPL9B, hits give low values 1.01 | S. cerevisiae deletion strains, locus YNL071W, strain lat1, hits give low values 0.984 | S. cerevisiae deletion strains, locus YNL128W, strain TEP1, hits give low values 1.02 | S. cerevisiae deletion strains, locus YNL153C, strain GIM3, hits give low values 1.01 | S. cerevisiae deletion strains, locus YNL183C, strain NPR1, hits give low values 0.948 | S. cerevisiae deletion strains, locus YNL209W, strain ssb2, hits give low values 0.976 | S. cerevisiae deletion strains, locus YNL233W, strain BNI4, hits give low values 1 | S. cerevisiae deletion strains, locus YNL248C, strain rpa49, hits give low values 0.959 | S. cerevisiae deletion strains, locus YNL250W, strain rad50, hits give low values 1 | S. cerevisiae deletion strains, locus YNL271C, strain bni1, hits give low values 0.985 | S. cerevisiae deletion strains, locus YNL298W, strain CLA4, hits give low values 1 | S. cerevisiae deletion strains, locus YNL307C, strain MCK1, hits give low values 0.993 | S. cerevisiae deletion strains, locus YNL322C, strain KRE1 (second series), hits give low values 0.986 | S. cerevisiae deletion strains, locus YNL322C, strain KRE1, hits give low values 1.01 | S. cerevisiae deletion strains, locus YNR049C, strain mso1, hits give low values 0.993 | S. cerevisiae deletion strains, locus YNR052C, strain pop2, hits give low values 0.99 | S. cerevisiae deletion strains, locus YOL006C, strain TOP1, hits give low values 1.02 | S. cerevisiae deletion strains, locus YOL012C, strain htz1 0.897 | S. cerevisiae deletion strains, locus YOL147C, strain pex11, hits give low values 0.987 | S. cerevisiae deletion strains, locus YOR001W, strain rrp6, hits give low values 0.991 | S. cerevisiae deletion strains, locus YOR061W, strain CKA2, hits give low values 1.02 | S. cerevisiae deletion strains, locus YOR069W, strain VPS5, hits give low values 1.01 | S. cerevisiae deletion strains, locus YOR070C, strain gyp1, hits give low values 0.996 | S. cerevisiae deletion strains, locus YOR080W, strain dia2, hits give low values 0.979 | S. cerevisiae deletion strains, locus YOR083W, strain WHI5, hits give low values 1 | S. cerevisiae deletion strains, locus YOR106W, strain vam3, hits give low values 0.969 | S. cerevisiae deletion strains, locus YOR136W, strain idh2, hits give low values 0.993 | S. cerevisiae deletion strains, locus YOR144C, strain elg1, hits give low values 0.993 | S. cerevisiae deletion strains, locus YOR184W, strain ser1, hits give low values 0.986 | S. cerevisiae deletion strains, locus YOR231W, strain MKK1, hits give low values 0.974 | S. cerevisiae deletion strains, locus YOR265W, strain rbl2, hits give low values 0.987 | S. cerevisiae deletion strains, locus YOR270C, strain vph1, hits give low values 0.985 | S. cerevisiae deletion strains, locus YOR290C, strain snf2, hits give low values 0.977 | S. cerevisiae deletion strains, locus YOR316C, strain cot1, hits give low values 0.989 | S. cerevisiae deletion strains, locus YPL051W, strain arl3, hits give low values 0.998 | S. cerevisiae deletion strains, locus YPL055C, strain LGE1, hits give low values 1.03 | S. cerevisiae deletion strains, locus YPL078C, strain atp4, hits give low values 0.978 | S. cerevisiae deletion strains, locus YPL106C, strain sse1, hits give low values 0.962 | S. cerevisiae deletion strains, locus YPL240C, strain hsp82, hits give low values 0.982 | S. cerevisiae deletion strains, locus YPL241C, strain CIN2, hits give low values 1.01 | S. cerevisiae deletion strains, locus YPL256C, strain CLN2, hits give low values 0.958 | S. cerevisiae deletion strains, locus YPR119W, strain clb2, hits give low values 0.987 | S. cerevisiae deletion strains, locus YPR141C, strain kar3, hits give low values 0.985 | S. cerevisiae deletion strains, locus YPR163C, strain tif3, hits give low values 0.992 | S. cerevisiae deletion strains, locus YPR167C, strain met16, hits give low values 0.991 | S. cerevisiae deletion strains, strain wtn01, hits give low values 0.98 | S. cerevisiae strains, strain wild type, hits give low values 1.02
